Experiment in all cases: universal protein binding microarray (PBM); transcription factors of Arabidopsis thaliana; high values mean tight binding
In one assay the target is T1, GST-ANAC092(1-176) (Arabidopsis thaliana, UniProt Q9FKA0 1-176).
T1 sequence: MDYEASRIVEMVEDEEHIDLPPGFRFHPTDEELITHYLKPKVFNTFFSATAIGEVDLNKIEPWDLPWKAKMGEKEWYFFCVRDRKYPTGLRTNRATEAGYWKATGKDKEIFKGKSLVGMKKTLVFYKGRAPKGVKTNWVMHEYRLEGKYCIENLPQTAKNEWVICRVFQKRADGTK
Conditions: protein: recombinant; tags: GST; chain copies: 2; dsDNA, one strand shown. The gist of the method:
(§1)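 Binding is expressed as the normalised enrichment score (E-score). Proteins carrying a GST tag, whether NAC-domain, full-length or DNA-binding-domain forms, were induced in cells, and zinc acetate was added for zinc-finger proteins. After purification on glutathione–Sepharose 4B and quantification by A280 or anti-GST western blot, each was applied in duplicate at 200 to 500 nM final to custom all-10-mer Agilent 4 × 180K arrays made double-stranded by primer extension. Gapped and ungapped 8-mers were scored.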

The target of a further assay is GST-NTL6(1-168) (Arabidopsis thaliana, UniProt Q9SCK6 1-168). As to conditions: protein: recombinant; tags: GST; chain copies: 2; dsDNA, one strand shown. The gist of the method: as §1
Sequence of GST-NTL6(1-168) (Q9SCK6 1-168): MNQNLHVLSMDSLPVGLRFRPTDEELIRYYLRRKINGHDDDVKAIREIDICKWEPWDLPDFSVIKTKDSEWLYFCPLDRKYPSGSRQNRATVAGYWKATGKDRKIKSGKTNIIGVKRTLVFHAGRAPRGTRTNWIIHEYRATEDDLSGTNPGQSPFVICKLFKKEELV
Another assay deals with T2, GST-ANAC019 NAC domain (Arabidopsis thaliana, UniProt Q9C932 14-162).
T2 sequence: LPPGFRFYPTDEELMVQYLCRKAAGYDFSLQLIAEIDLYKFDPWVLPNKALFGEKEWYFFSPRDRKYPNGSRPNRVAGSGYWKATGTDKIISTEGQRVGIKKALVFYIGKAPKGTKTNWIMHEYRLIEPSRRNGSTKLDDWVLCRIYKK
Conditions: protein: recombinant; tags: GST; chain copies: 2; dsDNA, one strand shown. An outline of the steps: as §1

Another assay concerns the target T3, GST-ANAC055(1-171) (Arabidopsis thaliana, UniProt Q9LDY8 1-171).
T3 sequence: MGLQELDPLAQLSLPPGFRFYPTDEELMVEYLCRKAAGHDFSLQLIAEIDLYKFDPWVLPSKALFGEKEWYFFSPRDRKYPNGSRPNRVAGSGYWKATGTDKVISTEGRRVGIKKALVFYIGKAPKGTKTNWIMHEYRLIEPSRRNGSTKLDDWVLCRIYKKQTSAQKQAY
As to conditions: protein: recombinant; tags: GST; chain copies: 2; dsDNA, one strand shown. An outline of the steps: as §1

Another assay addresses T4, GST-ATAF1 NAC domain (Arabidopsis thaliana, UniProt Q39013 7-158).
T4 sequence: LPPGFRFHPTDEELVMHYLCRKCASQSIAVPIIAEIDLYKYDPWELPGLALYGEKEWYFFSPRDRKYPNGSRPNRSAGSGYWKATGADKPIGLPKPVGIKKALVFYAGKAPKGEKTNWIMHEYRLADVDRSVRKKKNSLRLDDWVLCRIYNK
As to conditions: protein: recombinant; tags: GST; chain copies: 2; dsDNA, one strand shown. The gist of the method:
as §1

Assay [1] addresses T5, GST-ANAC092(1-285) full length (Arabidopsis thaliana, UniProt Q9FKA0 1-285).
T5 sequence: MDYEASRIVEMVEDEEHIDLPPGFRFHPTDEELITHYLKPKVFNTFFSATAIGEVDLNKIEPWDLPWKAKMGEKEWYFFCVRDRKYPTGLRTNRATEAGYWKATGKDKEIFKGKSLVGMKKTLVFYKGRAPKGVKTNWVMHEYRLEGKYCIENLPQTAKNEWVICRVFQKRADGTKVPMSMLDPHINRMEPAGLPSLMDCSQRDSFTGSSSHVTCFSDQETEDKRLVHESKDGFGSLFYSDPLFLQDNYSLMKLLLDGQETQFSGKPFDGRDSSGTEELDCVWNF
Conditions: protein: recombinant; tags: GST; chain copies: 2; dsDNA, one strand shown. An outline of the steps: as §1

The target in another assay is T6, GST-NAP(1-166) (Arabidopsis thaliana, UniProt O49255 1-166).
T6 sequence: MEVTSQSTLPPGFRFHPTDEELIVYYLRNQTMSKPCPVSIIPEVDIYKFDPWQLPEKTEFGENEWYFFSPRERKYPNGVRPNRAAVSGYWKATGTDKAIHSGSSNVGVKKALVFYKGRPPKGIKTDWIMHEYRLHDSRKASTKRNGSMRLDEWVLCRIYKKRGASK
As to conditions: protein: recombinant; tags: GST; chain copies: 2; dsDNA, one strand shown. An outline of the steps: as §1

The next assay has as its target T7, GST-NST2(1-184) (Arabidopsis thaliana, UniProt Q9M274 1-184).
T7 sequence: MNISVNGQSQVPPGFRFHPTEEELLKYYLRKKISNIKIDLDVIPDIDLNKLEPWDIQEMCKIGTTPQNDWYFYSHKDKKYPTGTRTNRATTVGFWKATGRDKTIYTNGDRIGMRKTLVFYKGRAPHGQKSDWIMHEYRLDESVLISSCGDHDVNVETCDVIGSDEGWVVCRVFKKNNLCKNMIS
As to conditions: protein: recombinant; tags: GST; chain copies: 2; dsDNA, one strand shown. The gist of the method:
as §1

A further assay has as its target T8, GST-NTL8 NAC domain (Arabidopsis thaliana, UniProt Q9XIN7 14-156).
T8 sequence: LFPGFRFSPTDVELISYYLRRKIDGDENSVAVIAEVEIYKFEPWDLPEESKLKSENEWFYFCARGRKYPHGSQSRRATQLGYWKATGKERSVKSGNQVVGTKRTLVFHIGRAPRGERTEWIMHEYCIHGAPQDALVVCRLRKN
As to conditions: protein: recombinant; tags: GST; chain copies: 2; dsDNA, one strand shown. An outline of the steps: as §1

Another assay concerns the target T9, GST-SND1(1-203) (Arabidopsis thaliana, UniProt Q9LPI7 1-203).
T9 sequence: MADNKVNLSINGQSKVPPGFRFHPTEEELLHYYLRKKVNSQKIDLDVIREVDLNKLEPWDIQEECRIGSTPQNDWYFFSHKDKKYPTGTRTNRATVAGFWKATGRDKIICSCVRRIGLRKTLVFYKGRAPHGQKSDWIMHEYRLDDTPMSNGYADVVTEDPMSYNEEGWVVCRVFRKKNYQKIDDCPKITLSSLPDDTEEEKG
As to conditions: protein: recombinant; tags: GST; chain copies: 2; dsDNA, one strand shown. The gist of the method:
as §1

The next assay addresses T10, GST-VND3 NAC domain (Arabidopsis thaliana, UniProt Q9FH59 12-162).
T10 sequence: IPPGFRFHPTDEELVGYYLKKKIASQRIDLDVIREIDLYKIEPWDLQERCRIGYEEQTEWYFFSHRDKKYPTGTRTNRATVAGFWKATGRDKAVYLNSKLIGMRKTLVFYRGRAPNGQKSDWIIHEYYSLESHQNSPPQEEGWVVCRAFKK
Conditions: protein: recombinant; tags: GST; chain copies: 2; dsDNA, one strand shown. An outline of the steps:
as §1

The target of a further assay is T11, GST-VND7 NAC domain (Arabidopsis thaliana, UniProt Q9C8W9 9-158).
T11 sequence: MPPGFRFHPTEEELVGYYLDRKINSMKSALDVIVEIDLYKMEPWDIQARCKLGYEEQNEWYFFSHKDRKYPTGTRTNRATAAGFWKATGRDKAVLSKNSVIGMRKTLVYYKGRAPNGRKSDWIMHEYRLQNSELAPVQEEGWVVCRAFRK
As to conditions: protein: recombinant; tags: GST; chain copies: 2; dsDNA, one strand shown. The gist of the method: as §1

The target in another assay is GST-WRKY1(266-371) (Arabidopsis thaliana, UniProt Q9SI37 266-371). Conditions: protein: recombinant; tags: GST; dsDNA, one strand shown. An outline of the steps: as §1
Sequence of GST-WRKY1(266-371) (Q9SI37 266-371): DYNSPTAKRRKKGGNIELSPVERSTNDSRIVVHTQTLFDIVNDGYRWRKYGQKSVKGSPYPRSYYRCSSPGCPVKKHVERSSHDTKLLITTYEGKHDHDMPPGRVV

Consider AGACGTGA, for which the binding signal with GST-ANAC092(1-176) is 0.217 E-score; with GST-NTL6(1-168) it was 0.0777 E-score; with GST-ANAC019 NAC domain it was 0.425 E-score; with GST-ANAC055(1-171), 0.368 E-score; with GST-ATAF1 NAC domain, 0.356 E-score; in assay [1], 0.272 E-score. Moreover, the binding signal in the assay with GST-NAP(1-166) worked out at 0.223 E-score; with GST-NST2(1-184) it was 0.157 E-score; in the assay with GST-NTL8 NAC domain, 0.116 E-score; with GST-SND1(1-203) it was 0.25 E-score; with GST-VND3 NAC domain, 0.358 E-score; in the assay with GST-VND7 NAC domain, 0.348 E-score. In addition, in the assay with GST-WRKY1(266-371), the binding signal is 0.116 E-score.
ACGTAAGT: the binding signal came to 0.357 E-score with GST-ANAC092(1-176); 0.212 E-score in the assay with GST-NTL6(1-168); 0.418 E-score with GST-ANAC019 NAC domain; 0.402 E-score with GST-ANAC055(1-171); 0.407 E-score in the assay with GST-ATAF1 NAC domain; 0.39 E-score in assay [1]. The binding signal with GST-NAP(1-166) stood at 0.344 E-score; in the assay with GST-NST2(1-184) it was 0.233 E-score; in the assay with GST-NTL8 NAC domain, 0.125 E-score; with GST-SND1(1-203), 0.35 E-score; with GST-VND3 NAC domain, 0.414 E-score; in the assay with GST-VND7 NAC domain, 0.42 E-score. The binding signal with GST-WRKY1(266-371) was determined as 0.112 E-score.
In the case of ACACGCAA, the binding signal in the assay with GST-ANAC092(1-176) came to 0.498 E-score; with GST-NTL6(1-168), 0.0863 E-score; in the assay with GST-ANAC019 NAC domain, 0.484 E-score; with GST-ANAC055(1-171), 0.473 E-score; in the assay with GST-ATAF1 NAC domain, 0.439 E-score; in assay [1], 0.498 E-score. Also, the binding signal with GST-NAP(1-166) stood at 0.487 E-score; with GST-NST2(1-184) it was 0.47 E-score; in the assay with GST-NTL8 NAC domain it was 0.218 E-score; with GST-SND1(1-203), 0.477 E-score; in the assay with GST-VND3 NAC domain, 0.477 E-score; with GST-VND7 NAC domain, 0.482 E-score. Further, in the assay with GST-WRKY1(266-371), the binding signal amounted to 0.172 E-score.
Take AAATTGAC: the binding signal is 0.173 E-score with GST-ANAC092(1-176); 0.156 E-score with GST-NTL6(1-168); 0.134 E-score with GST-ANAC019 NAC domain; 0.213 E-score with GST-ANAC055(1-171); 0.228 E-score with GST-ATAF1 NAC domain; 0.139 E-score in [1]. Also, the binding signal with GST-NAP(1-166) worked out at 0.136 E-score; in the assay with GST-NST2(1-184), 0.194 E-score; with GST-NTL8 NAC domain, 0.0641 E-score; in the assay with GST-SND1(1-203), 0.2 E-score; with GST-VND3 NAC domain it was 0.228 E-score; in the assay with GST-VND7 NAC domain, 0.0875 E-score. Also, in the assay with GST-WRKY1(266-371), the binding signal was 0.45 E-score.
As to ACGCAAAG, the binding signal in the assay with GST-ANAC092(1-176) turned out to be 0.455 E-score; with GST-NTL6(1-168), 0.102 E-score; with GST-ANAC019 NAC domain, 0.273 E-score; with GST-ANAC055(1-171) it was 0.228 E-score; with GST-ATAF1 NAC domain, 0.256 E-score; in assay [1] it was 0.452 E-score. In addition, the binding signal with GST-NAP(1-166) was 0.295 E-score; with GST-NST2(1-184), 0.331 E-score; in the assay with GST-NTL8 NAC domain, 0.19 E-score; with GST-SND1(1-203), 0.407 E-score; with GST-VND3 NAC domain it was 0.374 E-score; with GST-VND7 NAC domain it was 0.346 E-score. Besides, the binding signal with GST-WRKY1(266-371) was determined as 0.16 E-score.
On to CACGCAAG, for which the binding signal came to 0.481 E-score in the assay with GST-ANAC092(1-176); 0.0685 E-score in the assay with GST-NTL6(1-168); 0.413 E-score with GST-ANAC019 NAC domain; 0.354 E-score with GST-ANAC055(1-171); 0.268 E-score with GST-ATAF1 NAC domain; 0.484 E-score in assay [1]. Further, the binding signal in the assay with GST-NAP(1-166) was found to be 0.348 E-score; with GST-NST2(1-184) it was 0.358 E-score; with GST-NTL8 NAC domain, 0.155 E-score; with GST-SND1(1-203) it was 0.404 E-score; with GST-VND3 NAC domain, 0.415 E-score; in the assay with GST-VND7 NAC domain, 0.367 E-score. Besides, in the assay with GST-WRKY1(266-371), the binding signal turned out to be 0.0865 E-score.
